Shown are actives, neighbours in structure and some others; about 20% of the full set was active somewhere.
HCMV inh: qHTS Assay for inhibitors of the human cytomegalovirus (HCMV). 410,000 compounds, 4.5% hits. HFF cells, HCMV-luciferase reporter, 72 h; active compounds read low. activity change, negative = inhibition, % at 57.5 µM; in the data active = activity change below about -60%; inconclusive = no clear call, values can overlap the other calls; inactive = above about -39%; note: % is set by controls: 0 for no effect and ±100 for the full control effect
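Two-dose cell screen: HFF monolayers treated with compounds and infected with luciferase-expressing HCMV at 1 PFU/cell, 72 h at 37C, then lysed for luciferase measurement.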
Shiga toxin inh: A qHTS for Small Molecule Inhibitors of Shiga Toxin; Vero cells, Shiga toxin protein synthesis inhibition reporter; inhibition, % at 38.7 µM; 290,000 compounds, 9.2% hits; AID 2315, 2010; in the data active = inhibition mostly above about 28%, no sharp cut-off; inactive = mostly below about 43%; note: 0% is about no effect
Pf growth 48h: Primary qHTS for delayed death inhibitors of the malarial parasite plastid, 48 hour incubation; P. falciparum luciferase growth in erythrocytes, 48 h; Potency, µM (highest dose often 28.7 µM), inactives show at the highest dose activity change, negative = inhibition, most hits filed as inhibitors; 310,000 compounds, 5.9% hits; note: potency is the fitted concentration of half-maximal effect; % is set by controls: 0 for no effect and ±100 for the full control effect
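Compounds are pin-transferred into medium, infected erythrocytes (2% hematocrit, 0.1% parasitemia final) are added, and plates sit one parasite generation at 37 C in 5% CO2. Detection reagent is then added and luminescence measured.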
Pf growth 96h: Primary qHTS for delayed death inhibitors of the malarial parasite plastid, 96 hour incubation; Potency, µM (highest dose often 28.7 µM), without a hit: at the top dose activity change, negative = inhibition, actives largely listed as inhibitors; P. falciparum luciferase reporter growth, 96 h; AID 504834, 2011; 320,000 compounds, 6.9% hits; note: potency is the fitted concentration of half-maximal effect; % is set by controls: 0 for no effect and ±100 for the full control effect
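Cell-based qHTS: luciferase-tagged P. falciparum in erythrocytes (2% hematocrit, 0.05% parasitemia final) incubated with compounds for 96 hours, 37 C, 5% CO2; luciferase detection reagent then added and luminescence measured.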
Cycloheximide cs: Cycloheximide Counterscreen for Small Molecule Inhibitors of Shiga Toxin; cell reporter, cycloheximide protein synthesis inhibition counterscreen; max response, %; 300,000 compounds, 12% hits; AID 2314, 2010; in the data active = max response mostly above about 13%, no sharp cut-off; inactive = mostly below about 14%; note: read at 38.3 µM for the half of the compounds with a filed dose; 0% is about no effect
Starred values were filed as active, the others as inactive; ? = inconclusive; / = no result given; [ ] = another dose, or the depositor's remark. Unless noted, calls come from the whole dose curve; as a rule, active = well fitted inhibition curve with a large enough effect; inconclusive = small, poorly fitted or top-dose-only effect, or another doubt; inactive = no such curve, though single readings can be large or run the other way.

SMILES	HCMV inh	Shiga toxin inh	Pf growth 48h	Pf growth 96h	Cycloheximide cs
COc1ccccc1NS(=O)(=O)c1ccc(C)c(C(=O)NC2CCN(Cc3ccccc3)CC2)c1	-76*	/	10µM*	?	/
CN(C)CCN(C(=O)C1CCN(S(=O)(=O)c2cccs2)CC1)c1nc2ccc(F)cc2s1	5	/	59%	26%	/
COc1ccc(C(=O)NNC(=O)CSc2nnc(COc3ccc4ccccc4c3)n2C)cc1	-5	-20	4%	2.3µM*	-2
Cc1ccc(NC2CCCN(C(=O)c3cn4cccc(C)c4n3)C2)cc1C (centres undefined)	?	-8	8%	4.1µM*	-2
COc1ccc(CNC(=O)COc2ccc(S(=O)(=O)N3CCCCC3)cc2)cc1	8	3	?	11%	2
Clc1ccc(C2=NNC(=NCc3ccccc3)SC2)cc1	-79*	74*	?	?	20
CCOC(=O)C1CCN(C(=O)c2cc3c(OC)c(OC)c(OC)cc3[nH]2)CC1	28	-8	-17%	?	-4
CCN(CC(=O)Nc1cc(Cl)ccc1C)C(=O)CC1CCCC1	-14	/	/	/	/
CC(C)Cn1c(-c2csc3c2CCCC3)n[nH]c1=S	35	13	12µM*	?	8
CC(C)C(NC(=O)c1ccccc1F)C(=O)OCC(=O)c1ccc(F)cc1 (centres undefined)	-3	94*	61%	51%	62*
O=C(CCN1CCc2ccccc2C1)c1ccc2c(c1)OCCO2	/	95*	13%	?	51*
COc1ccc(NC(=O)CN(C)S(=O)(=O)c2ccc(Cl)cc2)cn1	-3	/	?	?	/
O=C(CSc1n[nH]c(=O)n1Cc1ccco1)Nc1ccccc1Cl	4	13	?	4.7µM*	5
CCCS(=O)(=O)n1nc(-c2ccc(OC)cc2OC)cc1N	-1	15	17%	?	4
COc1ccccc1N1CCN(CC(O)COc2ccc(S(=O)(=O)N3CCOCC3)cc2)CC1 (centres undefined)	-70*	-5	/	8.3µM*	-2
Cc1ccc(CN=c2c([N+](=O)[O-])nn(-c3cccc(C)c3)n2O)cc1	?	26	70%	77%	25*
O=C(Nc1ccccc1)c1nccn1Cc1ccc(F)cc1	-27	64*	31%	63%	28*
CCOc1ccc(-n2cc(C(=O)N3CCC(C)CC3)c3cc(OC)c(OC)cc3c2=O)cc1	-18	-7	9.3µM*	77%	28
C/C(=N\N1CCN(C)CC1)c1ccc(OC(F)F)cc1	?	27	4%	26%	17
COc1ccccc1C(=O)Nc1ccccc1SCc1cc(=O)c2ccccc2[nH]1	-12	/	/	/	/
Cc1ccc(Cl)cc1NC(=O)C1CCCN(S(C)(=O)=O)C1 (centres undefined)	7	1	13%	10µM*	1
N#Cc1ccccc1NC(=O)CN1C(=O)NC(Cc2c[nH]c3ccccc23)C1=O (centres undefined)	37	/	?	?	/
O=C1/C(=C/c2cccc(Br)c2)SC(=S)N1/N=C/c1cc([N+](=O)[O-])ccc1O	?	5	-5%	42%	-2
CCN(CC)P(=O)(Nc1ccc(C)cc1Br)c1ccc(N(C)C)cc1NC(=O)c1ccco1 (centres undefined)	-78*	17	?	?	14
CC(=O)C[C@H](O)CC(=O)[C@H]1OC(=O)CC/C=C\Cc2ccccc21	-61*	/	12%	40%	/
SMILES	HCMV inh	Shiga toxin inh	Pf growth 48h	Pf growth 96h	Cycloheximide cs
CC1CCc2c(sc3nnn(CCCCOc4ccc(Cl)cc4)c(=O)c23)C1 (centres undefined)	18	/	/	/	/
COC(=O)c1ccc(COc2ccccc2OC)o1	7	23	29%	21%	12
COc1ccc(C(C)C)cc1S(=O)(=O)n1ccnc1C	-103*	7	?	?	-4
O=C(Nc1ccccc1[N+](=O)[O-])c1cncc(Br)c1	-74*	46	31%	66%	28*
Cc1ccc(NC(=O)C2(C)CCCN(C(C)C)C2)cc1C (centres undefined)	19	/	/	/	/
COc1ccc(N(C(=O)CCC(=O)Nc2cc(C)on2)C(C(=O)NC2CCCC2)c2ccco2)cc1 (centres undefined)	-35	21	-5%	?	-2
CCCCN(C)C(=O)c1cc2cc3ccc(OC)cc3nc2o1	61	79*	10%[0.00184 µM]	-22%	29*
COc1ccc(N2CCN(CC(O)COc3ccccc3[N+](=O)[O-])CC2)cc1 (centres undefined)	-21	7	-11%	-24%	-2
Cc1sc2nc(CN3CCCC3)nc(N3CCN(S(=O)(=O)c4ccccc4)CC3)c2c1C	-29	/	10µM*	4.7µM*	/
COc1ccc(C(=O)CC2(O)C(=O)Nc3c(C)cccc32)c(OC)c1OC (centres undefined)	-7	/	/	/	/
N#Cc1cccc(S(=O)(=O)NNC(=O)C23CC4CC(CC(C4)C2)C3)c1	-27	/	/	/	/
O=C(N/N=C/c1cn(-c2ccccc2)nc1-c1cc2ccccc2o1)c1ccncc1	79	132*	-33%	-45%	85*
CCOC(=O)N1CCN(C(=O)C2CC(c3ccccc3OC)=NO2)CC1 (centres undefined)	33	-6	/	-7%	9
CCOc1ccc(NC(=O)CSc2oc(-c3cccs3)nc2S(=O)(=O)c2ccc(C)cc2)cc1	21	/	/	/	/
CN(Cc1nc2ccccc2c(=O)[nH]1)Cc1nc2ccsc2c(=O)[nH]1	-30	-16	?	?	2
O=C(Nc1ccccc1)c1ccc(CN2CCc3ccccc3C2)cc1	-67*	54	-15%	39%	27*
CC(=O)N1CC(C)Sc2ccc(S(=O)(=O)NCCc3ccc(C)cc3)cc21 (centres undefined)	?	3	0%	?	9
COc1ccc(CNS(=O)(=O)c2cc(C(=O)Nc3cc(Cl)cc(Cl)c3)ccc2F)cc1	-78*	/	/	/	/
COc1ccc(CCNc2ncnc3c2cnn3-c2ccc(F)cc2)cc1	-11	/	/	/	/
O=C(Nc1ccc2c(c1)OCO2)C1CCCN1C(=O)OCc1ccccc1 (centres undefined)	-4	14	-12%	21%	-3
COc1ccccc1N1Cc2ccc(OC)c(OC)c2C1=O	25	20	5%	43%	7
COc1ccc(C2c3c(-c4cc(Cl)c(C)cc4O)n[nH]c3C(=O)N2Cc2cccnc2)cc1OC (centres undefined)	-18	-26	3.3µM*	-10%	-2
O=C(c1ccc(S(=O)(=O)c2ccccc2Cl)c([N+](=O)[O-])c1)N1CCN(Cc2ccccc2)CC1	-85*	-1	?	?	-1
COc1ccccc1C/C(N)=N/OC(=O)/C=C/c1ccccc1	39	53*	?	?	22*
COc1cc(CCN)c(OC)cc1C	60	/	/	/	/
SMILES	HCMV inh	Shiga toxin inh	Pf growth 48h	Pf growth 96h	Cycloheximide cs
Cc1ccc(S(=O)(=O)NCc2nc3nc(C)cc(C)n3n2)c(C)c1	-2	-2	32%	?	-2
Cc1cc(NC(=O)CSc2nc(=O)cc(N)n2-c2ccc(Cl)cc2)no1	-64*	-4	1%	?	5
Cc1ccc(OCC(O)Cn2nc(C)cc2C)cc1 (centres undefined)	20	28	-3%	5%	9
Cn1c(C(=O)N2CCN(c3cccc(C(F)(F)F)c3)CC2)cc2sccc21	-19	-17	4%	9.3µM*	0
Cc1cc(C)n(-c2nc3sc4c(c3c3nnc(SC(C)C)n23)CC(C)(C)OC4)n1	-10	/	/	/	/
CC(=O)c1ccc(N2C(=NC(=O)CCc3ccccc3)SC3CS(=O)(=O)CC32)cc1 (centres undefined)	-6	-10	16%	?	-11
Cc1cccc(C)c1NS(=O)(=O)c1ccc(F)cc1	9	-16	18%	0%[5.75 µM]	-2
Cn1c(CCN2CCCCC2)nc2cc(NS(=O)(=O)c3ccc(Cl)cc3)ccc21	-33	-4	2.1µM*	3%[5.75 µM]	7
